This note sets out measurements from article PMC7862700, “An all-to-all approach to the identification of sequence-specific readers for epigenetic DNA modifications on cytosine”.

Test in all cases: DAPPL (digital affinity profiling via proximity ligation, sequencing); 10 mM Tris-HCl pH 7.5, 50 mM NaCl, 1 mM DTT, 4% glycerol, room temperature, 30 min; GST-TFs on glutathione beads, 16-mer random dsDNA library, 0.1% formaldehyde crosslink after washing; high values mean tight binding
In one experiment the target is T1, FEV (Homo sapiens, UniProt Q99581 1-238).
T1 sequence: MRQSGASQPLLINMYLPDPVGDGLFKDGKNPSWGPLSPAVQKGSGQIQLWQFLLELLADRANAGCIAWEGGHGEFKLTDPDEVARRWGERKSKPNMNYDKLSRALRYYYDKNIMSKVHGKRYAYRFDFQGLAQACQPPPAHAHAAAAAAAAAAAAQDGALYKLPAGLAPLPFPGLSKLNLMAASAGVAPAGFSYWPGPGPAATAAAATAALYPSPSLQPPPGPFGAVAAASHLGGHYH
Particulars: protein: recombinant; tags: N-terminal GST; dsDNA, one strand shown. The essentials: (§1)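 Binding signal is defined as a hexamer's read frequency for one factor over its frequency for the tag-only sample. To obtain reads, GST-fused human transcription factors were expressed in yeast, captured on glutathione beads, barcoded with DNA and pooled with that sample. Pools met 200 nmole of a 16-mer random double-stranded DNA library in Tris/NaCl/DTT/glycerol buffer for 30 min at room temperature before washing, 0.1% formaldehyde crosslinking, proximity ligation (BsaI/T4 ligase, 1 h, 37 °C), PCR and Illumina NextSeq500 sequencing.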

A further experiment has as its target ETV5 (Homo sapiens, UniProt P41161 1-510). The following applies: protein: recombinant; tags: N-terminal GST; dsDNA, one strand shown. In short, it runs like this: as §1
The target in a further experiment is HSF1 (Homo sapiens, UniProt Q00613 1-529). Particulars: protein: recombinant; tags: N-terminal GST; chain copies: 3; dsDNA, one strand shown. In short, it runs like this: as §1
HSF1, sequence (Q00613 whole entry): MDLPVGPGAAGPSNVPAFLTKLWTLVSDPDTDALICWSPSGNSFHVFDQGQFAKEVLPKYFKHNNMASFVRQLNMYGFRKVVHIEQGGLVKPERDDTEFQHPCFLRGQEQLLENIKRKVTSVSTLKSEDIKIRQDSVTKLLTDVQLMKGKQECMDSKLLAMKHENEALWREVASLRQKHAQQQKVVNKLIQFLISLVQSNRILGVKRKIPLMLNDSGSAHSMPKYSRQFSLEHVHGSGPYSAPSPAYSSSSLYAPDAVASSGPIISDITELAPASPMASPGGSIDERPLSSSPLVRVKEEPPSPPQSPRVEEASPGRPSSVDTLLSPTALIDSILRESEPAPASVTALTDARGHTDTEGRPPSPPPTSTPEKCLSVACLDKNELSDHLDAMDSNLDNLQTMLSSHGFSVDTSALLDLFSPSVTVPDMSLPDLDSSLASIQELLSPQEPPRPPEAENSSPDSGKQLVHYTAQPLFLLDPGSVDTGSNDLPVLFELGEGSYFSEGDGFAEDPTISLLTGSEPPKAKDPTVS
The next experiment concerns the target T2, SPIC (Homo sapiens, UniProt Q8N5J4 1-248).
T2 sequence: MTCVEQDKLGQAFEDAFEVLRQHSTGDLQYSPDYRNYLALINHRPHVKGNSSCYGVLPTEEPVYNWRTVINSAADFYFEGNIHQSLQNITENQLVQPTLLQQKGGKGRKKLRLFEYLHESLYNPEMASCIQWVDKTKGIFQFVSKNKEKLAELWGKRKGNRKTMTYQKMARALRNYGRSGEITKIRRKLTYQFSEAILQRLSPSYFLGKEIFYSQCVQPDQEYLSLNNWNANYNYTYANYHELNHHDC
The following applies: protein: recombinant; tags: N-terminal GST; dsDNA, one strand shown. In short, it runs like this:
as §1

In a further experiment the target is ELF4 (Homo sapiens, UniProt Q99607 1-663). Particulars: protein: recombinant; tags: N-terminal GST; dsDNA, one strand shown. The essentials: as §1
ELF4, sequence (Q99607 whole entry): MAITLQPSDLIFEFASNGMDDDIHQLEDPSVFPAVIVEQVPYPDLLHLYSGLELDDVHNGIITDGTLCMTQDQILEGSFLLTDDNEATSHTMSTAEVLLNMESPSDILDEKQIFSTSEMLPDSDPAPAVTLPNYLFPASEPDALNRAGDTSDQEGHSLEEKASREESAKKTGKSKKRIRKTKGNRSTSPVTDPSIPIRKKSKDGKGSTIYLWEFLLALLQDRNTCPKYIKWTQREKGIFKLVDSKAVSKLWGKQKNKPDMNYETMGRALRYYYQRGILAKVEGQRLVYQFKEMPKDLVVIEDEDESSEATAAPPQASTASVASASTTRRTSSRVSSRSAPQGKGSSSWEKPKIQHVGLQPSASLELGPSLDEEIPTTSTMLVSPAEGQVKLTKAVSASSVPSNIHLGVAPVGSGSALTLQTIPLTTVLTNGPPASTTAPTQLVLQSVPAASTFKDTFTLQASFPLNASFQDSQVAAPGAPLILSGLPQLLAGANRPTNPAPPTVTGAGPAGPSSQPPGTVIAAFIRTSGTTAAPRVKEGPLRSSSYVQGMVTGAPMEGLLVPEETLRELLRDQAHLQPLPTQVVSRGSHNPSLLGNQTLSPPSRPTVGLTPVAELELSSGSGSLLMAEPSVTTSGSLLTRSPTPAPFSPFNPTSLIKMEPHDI
The target of a further experiment is T3, ELK4 (Homo sapiens, UniProt P28324-2 1-405).
T3 sequence: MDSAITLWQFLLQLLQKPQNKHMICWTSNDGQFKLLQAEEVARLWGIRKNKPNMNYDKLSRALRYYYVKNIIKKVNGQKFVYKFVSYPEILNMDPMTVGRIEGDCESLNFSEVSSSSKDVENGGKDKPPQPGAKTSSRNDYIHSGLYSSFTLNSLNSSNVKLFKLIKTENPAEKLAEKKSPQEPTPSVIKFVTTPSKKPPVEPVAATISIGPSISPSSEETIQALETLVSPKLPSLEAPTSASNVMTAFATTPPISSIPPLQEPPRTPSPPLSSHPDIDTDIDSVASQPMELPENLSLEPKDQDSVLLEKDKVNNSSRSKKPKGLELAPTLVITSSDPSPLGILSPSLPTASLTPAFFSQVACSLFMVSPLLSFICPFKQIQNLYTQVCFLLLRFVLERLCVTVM
The following applies: protein: recombinant; tags: N-terminal GST; dsDNA, one strand shown. The essentials:
as §1

In another experiment the target is T4, ETV2 (Homo sapiens, UniProt O00321 1-342).
T4 sequence: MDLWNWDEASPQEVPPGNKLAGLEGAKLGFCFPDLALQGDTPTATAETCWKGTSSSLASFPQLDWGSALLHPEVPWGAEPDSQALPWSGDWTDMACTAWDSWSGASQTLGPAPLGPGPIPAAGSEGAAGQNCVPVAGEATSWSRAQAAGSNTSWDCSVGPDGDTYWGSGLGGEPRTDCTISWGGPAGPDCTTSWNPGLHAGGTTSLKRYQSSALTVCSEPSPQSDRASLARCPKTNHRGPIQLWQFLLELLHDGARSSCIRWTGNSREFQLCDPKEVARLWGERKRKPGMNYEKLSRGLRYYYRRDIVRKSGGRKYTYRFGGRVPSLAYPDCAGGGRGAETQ
Particulars: protein: recombinant; tags: N-terminal GST; dsDNA, one strand shown. The essentials: as §1

Another experiment has as its target T5, ELF3 (Homo sapiens, UniProt P78545 1-371).
T5 sequence: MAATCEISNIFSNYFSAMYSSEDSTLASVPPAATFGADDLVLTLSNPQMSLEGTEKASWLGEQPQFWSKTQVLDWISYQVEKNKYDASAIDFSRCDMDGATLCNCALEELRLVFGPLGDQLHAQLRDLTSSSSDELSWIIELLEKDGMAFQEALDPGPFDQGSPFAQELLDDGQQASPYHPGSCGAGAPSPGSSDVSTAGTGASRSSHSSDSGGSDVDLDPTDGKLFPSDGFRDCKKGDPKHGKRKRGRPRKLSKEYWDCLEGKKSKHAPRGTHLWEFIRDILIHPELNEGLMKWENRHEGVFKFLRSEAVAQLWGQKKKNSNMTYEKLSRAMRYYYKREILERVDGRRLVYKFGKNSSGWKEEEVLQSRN
The following applies: protein: recombinant; tags: N-terminal GST; dsDNA, one strand shown. The essentials:
as §1

The next experiment has as its target CRX (Homo sapiens, UniProt O43186 1-299). The following applies: protein: recombinant; tags: N-terminal GST; dsDNA, one strand shown. The essentials:
as §1

The target in another experiment is ETV1 (Homo sapiens, UniProt P50549 1-477). Particulars: protein: recombinant; tags: N-terminal GST; dsDNA, one strand shown. The essentials: as §1
ETV1, sequence (P50549 whole entry): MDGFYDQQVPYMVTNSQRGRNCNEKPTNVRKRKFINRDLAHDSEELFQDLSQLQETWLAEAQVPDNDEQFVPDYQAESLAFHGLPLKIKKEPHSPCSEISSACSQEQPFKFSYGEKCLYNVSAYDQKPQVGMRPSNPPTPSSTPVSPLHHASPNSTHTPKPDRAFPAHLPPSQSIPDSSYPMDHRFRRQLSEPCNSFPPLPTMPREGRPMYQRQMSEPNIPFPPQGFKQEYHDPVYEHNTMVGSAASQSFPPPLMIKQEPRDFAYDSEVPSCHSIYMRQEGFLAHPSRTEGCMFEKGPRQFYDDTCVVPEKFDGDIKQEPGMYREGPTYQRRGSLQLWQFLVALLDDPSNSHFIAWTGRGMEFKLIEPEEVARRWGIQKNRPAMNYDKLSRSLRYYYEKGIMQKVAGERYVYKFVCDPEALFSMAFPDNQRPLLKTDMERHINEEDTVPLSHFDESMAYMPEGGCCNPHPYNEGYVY
Another experiment deals with T6, ERF (Homo sapiens, UniProt P50548 1-548).
T6 sequence: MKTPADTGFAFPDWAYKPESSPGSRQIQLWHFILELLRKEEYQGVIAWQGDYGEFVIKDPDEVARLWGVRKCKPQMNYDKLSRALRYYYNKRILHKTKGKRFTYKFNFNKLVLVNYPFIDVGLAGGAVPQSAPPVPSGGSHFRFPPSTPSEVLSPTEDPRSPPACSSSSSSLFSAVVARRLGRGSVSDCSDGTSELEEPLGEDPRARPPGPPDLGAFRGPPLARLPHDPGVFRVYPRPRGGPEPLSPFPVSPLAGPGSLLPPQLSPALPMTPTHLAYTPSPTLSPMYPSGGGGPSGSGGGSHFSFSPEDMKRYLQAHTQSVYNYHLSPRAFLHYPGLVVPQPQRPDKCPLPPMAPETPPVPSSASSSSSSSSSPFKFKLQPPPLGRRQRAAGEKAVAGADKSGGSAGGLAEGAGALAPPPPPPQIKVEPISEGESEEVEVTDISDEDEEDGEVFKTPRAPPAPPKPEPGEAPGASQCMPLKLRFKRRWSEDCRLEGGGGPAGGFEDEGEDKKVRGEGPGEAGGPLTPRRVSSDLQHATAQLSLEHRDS
The following applies: protein: recombinant; tags: N-terminal GST; dsDNA, one strand shown. In short, it runs like this: as §1

A further experiment concerns the target T7, ETV3L (Homo sapiens, UniProt Q6ZN32 1-361).
T7 sequence: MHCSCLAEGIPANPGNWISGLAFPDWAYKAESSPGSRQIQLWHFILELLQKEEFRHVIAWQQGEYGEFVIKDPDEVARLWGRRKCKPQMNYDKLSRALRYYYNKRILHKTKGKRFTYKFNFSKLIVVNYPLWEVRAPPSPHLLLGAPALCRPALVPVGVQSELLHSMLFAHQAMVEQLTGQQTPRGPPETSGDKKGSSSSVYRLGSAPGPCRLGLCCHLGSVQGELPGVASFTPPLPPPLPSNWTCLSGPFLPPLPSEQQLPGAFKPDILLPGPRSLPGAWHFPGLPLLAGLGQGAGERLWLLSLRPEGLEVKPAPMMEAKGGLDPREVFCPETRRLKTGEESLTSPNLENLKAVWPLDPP
The following applies: protein: recombinant; tags: N-terminal GST; dsDNA, one strand shown. The essentials: as §1

Another experiment concerns the target T8, ETS2 (Homo sapiens, UniProt P15036 1-469).
T8 sequence: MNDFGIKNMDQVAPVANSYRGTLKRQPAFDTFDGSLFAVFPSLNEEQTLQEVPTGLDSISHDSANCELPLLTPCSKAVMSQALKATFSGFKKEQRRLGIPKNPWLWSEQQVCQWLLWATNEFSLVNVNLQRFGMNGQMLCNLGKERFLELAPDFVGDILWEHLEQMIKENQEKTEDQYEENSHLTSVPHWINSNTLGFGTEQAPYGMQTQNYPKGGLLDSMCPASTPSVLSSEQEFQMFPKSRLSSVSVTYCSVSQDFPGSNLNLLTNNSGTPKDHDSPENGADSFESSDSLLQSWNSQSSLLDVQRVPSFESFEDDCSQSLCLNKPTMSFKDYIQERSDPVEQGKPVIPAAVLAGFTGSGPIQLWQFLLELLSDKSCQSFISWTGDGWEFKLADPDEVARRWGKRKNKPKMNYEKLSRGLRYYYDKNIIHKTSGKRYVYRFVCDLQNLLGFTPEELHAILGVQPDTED
The following applies: protein: recombinant; tags: N-terminal GST; dsDNA, one strand shown. The essentials: as §1

Another experiment concerns the target T9, SPDEF (Homo sapiens, UniProt O95238 1-335).
T9 sequence: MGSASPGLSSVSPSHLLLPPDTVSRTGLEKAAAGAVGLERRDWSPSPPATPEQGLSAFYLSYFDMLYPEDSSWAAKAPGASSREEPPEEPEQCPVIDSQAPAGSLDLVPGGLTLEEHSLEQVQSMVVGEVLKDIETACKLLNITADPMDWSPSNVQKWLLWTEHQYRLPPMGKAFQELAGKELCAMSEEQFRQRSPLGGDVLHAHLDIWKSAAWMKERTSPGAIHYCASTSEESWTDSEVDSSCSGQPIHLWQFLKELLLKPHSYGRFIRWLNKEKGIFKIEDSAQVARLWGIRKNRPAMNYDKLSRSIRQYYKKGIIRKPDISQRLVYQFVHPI
Particulars: protein: recombinant; tags: N-terminal GST; dsDNA, one strand shown. The essentials: as §1

A further experiment concerns the target T10, ETV7 (Homo sapiens, UniProt Q9Y603 1-341).
T10 sequence: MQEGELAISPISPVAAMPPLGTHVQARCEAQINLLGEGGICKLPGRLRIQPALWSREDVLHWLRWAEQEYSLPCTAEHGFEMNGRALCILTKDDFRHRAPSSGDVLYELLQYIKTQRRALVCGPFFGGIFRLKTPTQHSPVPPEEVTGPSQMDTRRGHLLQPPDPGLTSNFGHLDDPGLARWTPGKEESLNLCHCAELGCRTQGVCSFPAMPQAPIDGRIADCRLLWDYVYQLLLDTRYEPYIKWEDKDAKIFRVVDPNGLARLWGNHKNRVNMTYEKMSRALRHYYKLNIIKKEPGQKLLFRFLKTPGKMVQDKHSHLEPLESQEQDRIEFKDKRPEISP
The following applies: protein: recombinant; tags: N-terminal GST; dsDNA, one strand shown. The essentials:
as §1

For the next experiment, the target named is T11, ELF5 (Homo sapiens, UniProt Q9UKW6-2 1-255).
T11 sequence: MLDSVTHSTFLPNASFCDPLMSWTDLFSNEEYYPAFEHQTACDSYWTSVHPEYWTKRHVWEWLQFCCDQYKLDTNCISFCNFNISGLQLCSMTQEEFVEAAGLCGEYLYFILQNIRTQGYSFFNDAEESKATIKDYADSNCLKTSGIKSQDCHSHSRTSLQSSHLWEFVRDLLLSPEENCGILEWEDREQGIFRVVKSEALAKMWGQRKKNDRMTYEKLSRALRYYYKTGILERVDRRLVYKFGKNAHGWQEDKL
The following applies: protein: recombinant; tags: N-terminal GST; dsDNA, one strand shown. In short, it runs like this:
as §1

A further experiment has as its target T12, ETV3 (Homo sapiens, UniProt P41162-2 1-143).
T12 sequence: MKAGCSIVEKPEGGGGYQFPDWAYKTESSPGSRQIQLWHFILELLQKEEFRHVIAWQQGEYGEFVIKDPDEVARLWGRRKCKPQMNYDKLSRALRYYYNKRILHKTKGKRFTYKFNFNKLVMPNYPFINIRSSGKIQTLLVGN
Particulars: protein: recombinant; tags: N-terminal GST; dsDNA, one strand shown. The essentials:
as §1

Another experiment concerns the target ETV6 (Homo sapiens, UniProt P41212 1-452). The following applies: protein: recombinant; tags: N-terminal GST; dsDNA, one strand shown. In short, it runs like this: as §1

ETV5, sequence (P41161 whole entry): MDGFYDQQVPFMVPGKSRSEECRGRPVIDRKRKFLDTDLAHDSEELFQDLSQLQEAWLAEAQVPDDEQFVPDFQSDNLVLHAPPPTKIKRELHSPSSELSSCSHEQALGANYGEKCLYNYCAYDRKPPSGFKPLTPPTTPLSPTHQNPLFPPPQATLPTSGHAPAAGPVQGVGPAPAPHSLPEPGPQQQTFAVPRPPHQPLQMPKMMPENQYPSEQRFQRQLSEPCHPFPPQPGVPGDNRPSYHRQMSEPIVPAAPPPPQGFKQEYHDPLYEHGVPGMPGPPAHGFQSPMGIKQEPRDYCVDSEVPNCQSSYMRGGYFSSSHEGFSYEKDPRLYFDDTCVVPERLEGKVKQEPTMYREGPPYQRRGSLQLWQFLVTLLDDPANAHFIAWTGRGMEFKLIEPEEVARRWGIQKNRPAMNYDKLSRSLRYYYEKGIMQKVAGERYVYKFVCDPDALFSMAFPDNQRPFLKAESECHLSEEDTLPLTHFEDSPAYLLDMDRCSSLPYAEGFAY
CRX, sequence (O43186 whole entry): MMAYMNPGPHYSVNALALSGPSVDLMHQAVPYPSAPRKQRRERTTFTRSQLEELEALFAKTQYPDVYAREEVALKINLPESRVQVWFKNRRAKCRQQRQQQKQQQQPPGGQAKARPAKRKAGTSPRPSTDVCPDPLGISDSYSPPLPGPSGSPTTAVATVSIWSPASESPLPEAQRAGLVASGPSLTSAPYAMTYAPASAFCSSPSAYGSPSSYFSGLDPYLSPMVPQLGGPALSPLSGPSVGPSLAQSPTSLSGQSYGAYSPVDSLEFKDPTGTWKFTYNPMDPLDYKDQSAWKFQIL
ETV6, sequence (P41212 whole entry): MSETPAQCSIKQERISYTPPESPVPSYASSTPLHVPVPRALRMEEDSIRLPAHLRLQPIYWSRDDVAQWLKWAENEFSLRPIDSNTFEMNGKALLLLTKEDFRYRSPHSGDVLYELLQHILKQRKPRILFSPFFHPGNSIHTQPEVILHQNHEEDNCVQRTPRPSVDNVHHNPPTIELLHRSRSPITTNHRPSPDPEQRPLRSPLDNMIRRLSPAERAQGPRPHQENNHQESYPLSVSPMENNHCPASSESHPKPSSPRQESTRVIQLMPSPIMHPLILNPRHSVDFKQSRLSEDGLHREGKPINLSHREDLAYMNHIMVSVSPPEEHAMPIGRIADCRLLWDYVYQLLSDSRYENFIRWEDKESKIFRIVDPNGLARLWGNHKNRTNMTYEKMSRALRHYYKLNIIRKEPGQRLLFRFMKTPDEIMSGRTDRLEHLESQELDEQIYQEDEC

With GTCCTA, the binding signal in the experiment with FEV is 1.07 fold enrichment (6-mer frequency, TF over GST control); with ETV5, 1.16 fold enrichment (6-mer frequency, TF over GST control); with HSF1, 1.03 fold enrichment (6-mer frequency, TF over GST control); in the experiment with SPIC it was 1.16 fold enrichment (6-mer frequency, TF over GST control); with ELF4, 1.18 fold enrichment (6-mer frequency, TF over GST control); with ELK4 it was 1.13 fold enrichment (6-mer frequency, TF over GST control). Moreover, the binding signal with ETV2 was 1.31 fold enrichment (6-mer frequency, TF over GST control); with ELF3 it was 1.2 fold enrichment (6-mer frequency, TF over GST control); with CRX, 1.06 fold enrichment (6-mer frequency, TF over GST control); with ETV1, 1.12 fold enrichment (6-mer frequency, TF over GST control); with ERF, 1.32 fold enrichment (6-mer frequency, TF over GST control); in the experiment with ETV3L, 1.12 fold enrichment (6-mer frequency, TF over GST control). Further, the binding signal with ETS2 is 1.11 fold enrichment (6-mer frequency, TF over GST control); with SPDEF it was 1.29 fold enrichment (6-mer frequency, TF over GST control); with ETV7, 1.29 fold enrichment (6-mer frequency, TF over GST control); in the experiment with ELF5, 1.14 fold enrichment (6-mer frequency, TF over GST control); with ETV3 it was 1.25 fold enrichment (6-mer frequency, TF over GST control); with ETV6 it was 1.13 fold enrichment (6-mer frequency, TF over GST control).
